# ChEMBL document CHEMBL3988442, “University of Dundee, Small-Polar-MMV Screening Library” (2021)
# For some assays here: Entries with a potency or affinity are not part of this list.
# Assays:
# Set-up in all cases: scale not given: direction of the effect not stated beside the values
# [1] = target: Protein translocase subunit SecA (Escherichia coli (strain K12)) (UniProt P10408); experiment: Assay to Identify E. coli SecA ATPase Inhibitors; assay type: functional; settings: 30 µM
# [2] = target: T1, Ubiquitin-activating enzyme e1, putative (Leishmania donovani (strain BPK282A1)) (UniProt E9BSI1); experiment: Leishmania donovani Ubiquitin Activating Enzyme (LdE1); assay type: functional; settings: 30 µM
# T1 sequence (whole entry): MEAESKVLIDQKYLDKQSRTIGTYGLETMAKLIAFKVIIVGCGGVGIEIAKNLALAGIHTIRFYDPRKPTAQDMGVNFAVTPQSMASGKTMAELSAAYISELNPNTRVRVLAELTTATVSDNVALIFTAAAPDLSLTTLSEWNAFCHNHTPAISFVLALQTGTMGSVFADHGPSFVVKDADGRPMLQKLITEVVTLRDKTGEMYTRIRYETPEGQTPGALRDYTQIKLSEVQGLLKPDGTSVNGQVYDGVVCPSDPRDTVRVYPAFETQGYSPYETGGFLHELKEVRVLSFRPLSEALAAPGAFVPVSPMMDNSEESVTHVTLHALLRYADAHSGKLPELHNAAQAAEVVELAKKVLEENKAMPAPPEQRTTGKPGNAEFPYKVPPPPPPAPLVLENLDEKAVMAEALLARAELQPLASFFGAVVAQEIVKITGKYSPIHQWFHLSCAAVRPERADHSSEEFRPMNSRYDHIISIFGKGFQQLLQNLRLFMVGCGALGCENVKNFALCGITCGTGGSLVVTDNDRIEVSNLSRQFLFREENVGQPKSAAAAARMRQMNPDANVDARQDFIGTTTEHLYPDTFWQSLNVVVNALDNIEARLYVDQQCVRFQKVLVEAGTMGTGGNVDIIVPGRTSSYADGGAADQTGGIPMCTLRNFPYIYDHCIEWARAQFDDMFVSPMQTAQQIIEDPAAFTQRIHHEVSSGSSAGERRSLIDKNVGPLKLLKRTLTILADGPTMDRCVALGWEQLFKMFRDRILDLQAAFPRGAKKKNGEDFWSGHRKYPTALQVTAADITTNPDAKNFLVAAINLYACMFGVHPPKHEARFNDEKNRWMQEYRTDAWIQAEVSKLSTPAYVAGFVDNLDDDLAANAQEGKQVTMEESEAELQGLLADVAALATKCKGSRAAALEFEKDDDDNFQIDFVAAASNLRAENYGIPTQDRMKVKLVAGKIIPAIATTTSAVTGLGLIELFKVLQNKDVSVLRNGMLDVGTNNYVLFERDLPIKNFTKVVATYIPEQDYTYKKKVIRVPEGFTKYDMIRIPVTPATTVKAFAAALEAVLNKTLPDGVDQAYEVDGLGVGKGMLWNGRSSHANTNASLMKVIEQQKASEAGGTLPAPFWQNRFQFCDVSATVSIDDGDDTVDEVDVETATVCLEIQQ
# [3] = target: AMP-activated protein kinase, AMPK (Homo sapiens) (UniProt P54646+O43741+P54619+Q9UGJ0+Q9Y478+Q13131+Q9UGI9); experiment: AMP-dependent Kinase enzyme assay. An in vitro enzyme assay that detects ADP turnover that is directly proportional to AMPK activity. This uses naive AMPK that is activated during the assay with MK-8722; assay type: functional; settings: 30 µM
# [4] = target: Sialic acid-binding Ig-like lectin 9 (Homo sapiens) (UniProt Q9Y336); experiment: Hs-Siglec9 ALPHAscreen SOP 20170721; settings: 10 µM
# Chain of Sialic acid-binding Ig-like lectin 9 (Homo sapiens) (Q9Y336 whole entry): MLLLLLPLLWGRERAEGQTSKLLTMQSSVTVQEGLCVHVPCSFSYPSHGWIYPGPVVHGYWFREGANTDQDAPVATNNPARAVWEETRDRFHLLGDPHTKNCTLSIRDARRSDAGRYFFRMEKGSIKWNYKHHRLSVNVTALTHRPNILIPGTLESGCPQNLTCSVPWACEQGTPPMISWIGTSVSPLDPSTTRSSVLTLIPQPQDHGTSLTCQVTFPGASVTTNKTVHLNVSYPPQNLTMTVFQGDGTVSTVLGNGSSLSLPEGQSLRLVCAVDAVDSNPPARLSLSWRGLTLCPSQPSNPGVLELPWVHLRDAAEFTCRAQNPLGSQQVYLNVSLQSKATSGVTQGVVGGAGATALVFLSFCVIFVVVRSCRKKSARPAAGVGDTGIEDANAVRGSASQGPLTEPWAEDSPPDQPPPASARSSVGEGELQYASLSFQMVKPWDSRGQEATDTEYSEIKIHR
# [5] = system: Trypanosoma cruzi; experiment: Trypanosoma cruzi phosphomannomutase and mannose-1-phosphate guanylyltransferase assay; assay type: functional; settings: 10 µM
# [6] = target: T2, Arginase-2, mitochondrial (Homo sapiens) (UniProt P78540); experiment: in vitro enzyme assay to detect the production of urea directly proportional to the activity of Arginase II; assay type: functional; settings: 33.3 µM; note: in the data most compounds retested in dose-response had high values
# T2 sequence (whole entry): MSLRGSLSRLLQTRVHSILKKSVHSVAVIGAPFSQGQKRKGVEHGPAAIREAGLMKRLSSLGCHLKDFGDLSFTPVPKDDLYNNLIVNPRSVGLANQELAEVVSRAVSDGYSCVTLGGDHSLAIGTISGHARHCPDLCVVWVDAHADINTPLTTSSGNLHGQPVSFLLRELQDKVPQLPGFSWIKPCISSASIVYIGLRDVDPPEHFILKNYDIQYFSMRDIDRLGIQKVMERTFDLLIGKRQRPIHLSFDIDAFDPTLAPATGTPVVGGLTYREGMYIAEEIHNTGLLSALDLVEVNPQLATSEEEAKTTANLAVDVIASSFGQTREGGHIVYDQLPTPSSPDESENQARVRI
# [7] = target: T3, Proteasome subunit beta (Trypanosoma cruzi) (UniProt O96673); experiment: Trypanosoma cruzi proteasome chymotrypsin-like activity (TcProtChymo) assay.; note: in the data most compounds retested in dose-response had high values; assay type: functional; settings: 9.37 µM
# T3 sequence (whole entry): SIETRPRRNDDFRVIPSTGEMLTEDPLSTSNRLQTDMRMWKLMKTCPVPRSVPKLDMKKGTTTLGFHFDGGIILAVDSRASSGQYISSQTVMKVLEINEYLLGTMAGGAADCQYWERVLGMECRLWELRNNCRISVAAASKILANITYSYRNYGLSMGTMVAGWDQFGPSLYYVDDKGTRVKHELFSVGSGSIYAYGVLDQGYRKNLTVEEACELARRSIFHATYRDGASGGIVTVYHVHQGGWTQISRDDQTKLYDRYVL
# [8] = organism: Homo sapiens; experiment: To identify inhibition of the IFN signalling (Jak-Stat) pathway via expression of an eGFP reporter gene under the control of an IFN-stimulated response element (ISRE) containing MxA promoter.; assay type: functional; settings: 30 µM
# [9] = target: T4, Tyrosyl-tRNA synthetase, putative (Trypanosoma cruzi (strain CL Brener)) (UniProt Q4DSP6); experiment: Trypanosoma cruzi tyrosyl tRNA synthetase (TcYRS) _High Tyrosine SOP; assay type: functional; settings: 30 µM; note: in the data most compounds retested in dose-response had high values
# T4 sequence (whole entry): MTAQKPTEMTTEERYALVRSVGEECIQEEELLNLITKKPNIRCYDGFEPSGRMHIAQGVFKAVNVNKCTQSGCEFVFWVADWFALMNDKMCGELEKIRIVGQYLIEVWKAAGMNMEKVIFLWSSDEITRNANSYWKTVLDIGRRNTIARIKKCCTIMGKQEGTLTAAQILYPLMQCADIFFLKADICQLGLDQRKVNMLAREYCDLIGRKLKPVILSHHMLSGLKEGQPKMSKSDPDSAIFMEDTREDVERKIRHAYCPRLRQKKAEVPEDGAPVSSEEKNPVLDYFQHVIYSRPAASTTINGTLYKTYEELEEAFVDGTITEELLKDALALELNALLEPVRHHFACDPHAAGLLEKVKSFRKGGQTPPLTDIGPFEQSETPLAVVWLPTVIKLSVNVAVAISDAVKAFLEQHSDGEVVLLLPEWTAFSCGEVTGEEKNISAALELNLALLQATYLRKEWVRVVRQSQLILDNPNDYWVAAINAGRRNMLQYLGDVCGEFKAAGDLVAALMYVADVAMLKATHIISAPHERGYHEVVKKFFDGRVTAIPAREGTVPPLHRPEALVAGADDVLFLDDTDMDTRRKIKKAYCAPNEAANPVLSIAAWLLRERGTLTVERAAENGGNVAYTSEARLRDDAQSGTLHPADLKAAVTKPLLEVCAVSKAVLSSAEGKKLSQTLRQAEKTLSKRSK
# [10] = target: T4, Tyrosyl-tRNA synthetase, putative (Trypanosoma cruzi (strain CL Brener)); experiment: Trypanosoma cruzi tyrosyl tRNA synthetase (TcYRS) SOP; assay type: functional; settings: 30 µM
# [11] = target: Chromo domain-containing protein 1 (Saccharomyces cerevisiae (strain ATCC 204508 / S288c) (Baker's yeast)) (UniProt P32657); experiment: ScCHD-1 Enzyme Inhibition Assay; assay type: functional; settings: 30 µM; note: in the data most compounds retested in dose-response had high values
# Chain of Chromo domain-containing protein 1 (Saccharomyces cerevisiae (strain ATCC 204508 / S288c) (Baker's yeast)) (P32657 whole entry, the tested form may be a part): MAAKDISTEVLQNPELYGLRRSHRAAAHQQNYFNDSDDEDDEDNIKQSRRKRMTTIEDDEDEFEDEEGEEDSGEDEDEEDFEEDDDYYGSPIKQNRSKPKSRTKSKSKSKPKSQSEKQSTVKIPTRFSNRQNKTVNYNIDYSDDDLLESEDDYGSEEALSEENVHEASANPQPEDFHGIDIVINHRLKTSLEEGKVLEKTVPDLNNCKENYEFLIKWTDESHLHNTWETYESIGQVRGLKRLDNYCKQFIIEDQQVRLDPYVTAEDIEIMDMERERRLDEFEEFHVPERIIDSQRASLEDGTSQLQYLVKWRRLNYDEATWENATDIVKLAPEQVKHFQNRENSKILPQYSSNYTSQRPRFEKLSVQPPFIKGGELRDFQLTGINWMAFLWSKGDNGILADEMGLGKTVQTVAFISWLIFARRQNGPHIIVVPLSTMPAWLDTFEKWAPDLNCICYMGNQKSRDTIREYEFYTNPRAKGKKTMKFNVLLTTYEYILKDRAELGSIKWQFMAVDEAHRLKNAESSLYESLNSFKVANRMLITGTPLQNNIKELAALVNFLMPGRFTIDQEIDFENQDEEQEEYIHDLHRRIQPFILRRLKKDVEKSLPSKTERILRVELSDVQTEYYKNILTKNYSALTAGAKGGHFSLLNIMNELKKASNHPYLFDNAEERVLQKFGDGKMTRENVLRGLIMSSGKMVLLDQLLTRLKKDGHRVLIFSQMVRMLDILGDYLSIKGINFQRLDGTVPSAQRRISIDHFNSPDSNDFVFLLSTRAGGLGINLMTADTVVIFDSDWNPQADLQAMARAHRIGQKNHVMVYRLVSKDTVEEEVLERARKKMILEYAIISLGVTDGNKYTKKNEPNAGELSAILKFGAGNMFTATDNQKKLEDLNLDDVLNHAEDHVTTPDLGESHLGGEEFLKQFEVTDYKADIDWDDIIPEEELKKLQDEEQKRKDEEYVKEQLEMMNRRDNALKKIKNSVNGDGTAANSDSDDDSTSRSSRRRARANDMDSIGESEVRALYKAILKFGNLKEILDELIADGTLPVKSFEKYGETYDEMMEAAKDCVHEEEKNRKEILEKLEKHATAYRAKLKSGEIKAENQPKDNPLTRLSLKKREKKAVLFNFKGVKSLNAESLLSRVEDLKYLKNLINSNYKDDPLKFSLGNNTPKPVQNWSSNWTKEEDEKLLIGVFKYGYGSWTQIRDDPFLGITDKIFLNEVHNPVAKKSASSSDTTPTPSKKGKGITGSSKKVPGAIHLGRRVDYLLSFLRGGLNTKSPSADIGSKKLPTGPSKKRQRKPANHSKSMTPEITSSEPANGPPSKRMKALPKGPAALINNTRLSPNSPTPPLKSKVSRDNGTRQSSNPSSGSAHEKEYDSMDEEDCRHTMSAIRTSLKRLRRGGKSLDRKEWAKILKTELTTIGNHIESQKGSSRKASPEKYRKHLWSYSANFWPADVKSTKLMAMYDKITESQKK
# Chain of Protein translocase subunit SecA (Escherichia coli (strain K12)) (P10408 whole entry): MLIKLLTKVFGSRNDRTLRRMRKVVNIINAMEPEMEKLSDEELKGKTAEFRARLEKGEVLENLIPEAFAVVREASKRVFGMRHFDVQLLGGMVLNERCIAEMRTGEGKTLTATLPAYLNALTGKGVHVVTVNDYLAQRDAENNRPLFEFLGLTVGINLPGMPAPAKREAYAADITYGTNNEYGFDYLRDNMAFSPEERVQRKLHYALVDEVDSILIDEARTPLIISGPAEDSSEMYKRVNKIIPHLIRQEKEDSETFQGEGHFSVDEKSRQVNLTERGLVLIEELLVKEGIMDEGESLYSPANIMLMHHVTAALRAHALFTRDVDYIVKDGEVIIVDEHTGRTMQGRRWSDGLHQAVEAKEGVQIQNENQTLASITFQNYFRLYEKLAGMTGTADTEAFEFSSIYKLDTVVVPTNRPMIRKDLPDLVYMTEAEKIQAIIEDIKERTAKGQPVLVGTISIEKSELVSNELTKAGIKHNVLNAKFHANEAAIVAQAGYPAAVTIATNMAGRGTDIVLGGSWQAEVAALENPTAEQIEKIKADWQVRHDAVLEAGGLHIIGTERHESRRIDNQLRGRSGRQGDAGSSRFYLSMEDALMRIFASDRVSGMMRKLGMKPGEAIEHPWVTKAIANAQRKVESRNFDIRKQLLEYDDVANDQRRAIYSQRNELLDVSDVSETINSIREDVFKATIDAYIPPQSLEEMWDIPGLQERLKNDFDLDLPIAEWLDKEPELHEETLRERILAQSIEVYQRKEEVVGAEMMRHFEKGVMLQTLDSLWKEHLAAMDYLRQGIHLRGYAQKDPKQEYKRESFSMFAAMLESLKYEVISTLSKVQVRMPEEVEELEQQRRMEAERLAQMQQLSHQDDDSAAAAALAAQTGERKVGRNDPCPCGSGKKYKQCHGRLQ
Structure (SMILES),Percent Effect [1] [%],Percent Effect [2] [%],Percent Effect [3] [%],Percent Effect [4] [%],Percent Effect [5] [%],Percent Effect [6] [%],Percent Effect [7] [%],Percent Effect [8] [%],Percent Effect [9] [%],Percent Effect [10] [%],Percent Effect [11] [%]
Fc1cnc(N2CCC3(COCc4cnc(NCC5CC5)nc43)C2)nc1 (configuration not stated),2.14,-2.74,27.5,4.49,-1.59,2.4,4.88,-6.32,1.04,3.7,2.6
CCS(=O)(=O)N1CCO[C@H]2[C@H](OCCCn3cccn3)CC[C@@H]21,-0.913,-2.67,-2.06,-3.13,3.48,-47.1,5.3,-0.821,-4.17,7.5,-1.55
O=C(O)CCc1cccc(C2CCCN2Cc2ccc(F)c(F)c2)n1 (configuration not stated),-3.79,4.05,1.3,8.61,1.78,1.62,1.09,0.308,6.45,14.3,-20.7
CCS(=O)(=O)c1ccc(N2CCC(NC(=O)CCC(C)C)CC2)cc1,-1.62,10.7,-6.1,12.2,6.13,16.1,6.8,27.1,6.01,8.64,-4.64
Cn1ccc(CN2CCC(CO)CC2)cc1=O,-3.9,-1.27,2.26,0.971,-4.41,2.8,1.03,26.1,-2.08,10.1,-1.56
COC(=O)c1cc(OCC2CCC2)cc(C(=O)N[C@H]2CC[C@H](O)CC2)c1,-8.61,0,-13.1,12.3,-5.09,-0.455,2.66,32.3,0,0,0.449
COCCNC(=O)c1ccc(C)c(-n2cccc2)c1,2.25,13.2,4.41,-4.12,-3.8,-2.37,14.3,-4.52,7.45,7.79,-3.58
Cc1nc(C)n(CC2CN(CC(=O)Nc3cccnc3)CCO2)n1 (configuration not stated),-3.48,4.17,1.48,-1.08,-0.486,2.65,2.1,-1.3,4.21,5.13,0.336
O=C(NCCO)C1(Cc2cc(-c3ccc(F)cc3F)no2)CCOCC1,-2.99,12.2,14.6,-1.56,0.988,1.16,15.8,23.3,0,6.49,-16.7
CN(C)C(=O)N[C@@H]1CN(Cc2ccc3c(c2)OCO3)[C@@H]2CCCO[C@@H]21,-4.35,5.33,4.23,8.52,-0.386,-58.6,14.5,1.11,7.29,17.5,-5.44
Cc1nnsc1C(=O)N1CCC2(CC1)c1nc[nH]c1CCN2CC(C)C,-4.82,5.33,-0.152,-8.33,-1.46,-2.08,12.4,-1.57,1.64,6.17,-5.05
Cc1ccc(CNC(CN2CCN(C)CC2)c2ccccc2)cc1 (configuration not stated),-5.66,8.11,-8.66,-0.353,-2.05,-1.74,7.64,13.4,3.23,8.64,-3.22
CN(C)C1CCN(C(=O)NCc2ccccc2Cn2cncn2)CC1,-2.11,10.8,-1.1,10.9,7.72,6.19,12.2,18.3,7.94,17.1,-1.22
Cc1ccc(C)c(-n2ccc3nc(N4CCCC4)ncc3c2=O)c1,-0.118,-6.67,21.7,3.47,-2.16,-6.16,-2.96,-1.59,3.17,-5.13,-0.262
Cc1cc(NC(=O)NCCc2ccsc2)n(C)n1,-0.993,15.3,-5.89,15.8,0.291,-0.883,20.7,-9.26,1.05,10.3,85
CCC(C)NC(=O)c1ccccc1-n1cnnn1 (configuration not stated),-6.55,5.33,0.166,2.83,-0.292,5.21,12.2,3.8,9.29,16.1,-6.11
CC(C)Cc1noc(CN2CCOCC2)n1,-1.04,7.89,-1.16,2.11,2.07,1.15,15.7,-19.8,5.39,12.2,-7.16
CCc1ccc(OCC(O)CN2CCC(O)CC2)cc1 (configuration not stated),-6.44,-2.6,5.75,-12.1,-4.21,-1.05,5.42,11.1,-2.86,0,-19
Cc1ccc(CN2CCc3c(C(=O)N(C)C)nn(C)c3C2)s1,-1.04,8.22,-3.87,6.86,5.95,0,18.6,6.25,8.33,11.1,-4.79
Cc1cccc(-c2noc(CN3CC(n4cc(C)cn4)C3)n2)c1,-0.775,-13,-3.33,7.4,5.24,-2.85,27.4,26.4,1.94,14.6,-5.58
Cc1nn(C)c(C)c1CC(=O)N1CCCC(n2ccnc2)C1 (configuration not stated),-1.6,-5.26,-1.17,-5.34,-3.27,1.8,-0.592,-1.26,1.48,-1.24,-1.5
CN(C)CC(=O)N1C[C@@H]2CC[C@H](Oc3ccccc3Cl)[C@@H]2C1,-5.55,-4.05,9.46,5.31,-2.17,-3.48,-2.5,6.65,-1.07,3.9,9.09
